# BJeLR lethal – MLPCN primary cell-based screen for lethality selective to Ras in HRASV12 cells | BJeLR (HRASV12) viability, CellTiter-Glo ATP luminescence, 48 h | inhibition, % (concentration not given with the values) | actives 0.17% (n = 300,000); in the data active means inhibition above about 50%
# CCHF vOTU inh-1 – CCHFV vOTU protease inhibitors, primary screen, biochemical, Pep-AMC substrate, fluorescence | Crimean-Congo hemorrhagic fever virus L polyprotein viral ovarian tumor (vOTU) protease … | inhibition, % at 11.5 µM | actives 0.55% (n = 370,000) | AID 651958, 2012; further: 0% = vehicle wells with enzyme and 100% = no enzyme wells
# PfHsp40 yeast – rescue of yeast from PfHsp40 toxicity, primary screen, S. cerevisiae, ATP luminescence; actives 0.68% (n = 340,000); growth rescue, % at 12.5 µM; S. cerevisiae expressing PfHsp40, growth rescue; in the data active means growth rescue above about 28%, passing the limit was not always enough;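 further: yeast W303a lacking pdr1 and pdr3 grown in galactose medium; growth measured after three days at 30 °C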
# Sa RN4220 lethal – growth inhibition of S. aureus RN4220, primary screen, OD600 | 16 h | actives 0.33% (n = 330,000) | AID 1259311, 2017 | inhibition, % (test concentration not listed); in the data active means inhibition above about 85%;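 further: plate controls were untreated cells for no effect and reference antibiotic for full effect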
# Sa ugtP lethal – growth inhibition of ugtP-null S. aureus, primary screen, RN4220 ugtP deletion, OD600; 16 h; actives 0.54% (n = 330,000); growth inhibition, % (test concentration not listed); in the data active means growth inhibition above about 68%;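 further: plate controls were untreated wells for no effect and antibiotic for full effect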
# CCHF vOTU inh-2 – CCHFV vOTU protease inhibitors, confirmation, biochemical, Pep-AMC substrate, fluorescence. shares compounds with CCHF vOTU inh-1. Recombinant CCHFV vOTU. inhibition, % at 11.5 µM. actives 17% (n = 1,900). AID 686976, 2013
# * hit, by the source's call; . = not tested or not shown. The list is not random: actives were taken first. Their share in the collection is about 1.6%. Unless noted, no stated cut-off is given here; in the data, active means inhibition above about 30%; inactive means the rest.
SMILES,BJeLR lethal,CCHF vOTU inh-1,PfHsp40 yeast,Sa RN4220 lethal,Sa ugtP lethal,CCHF vOTU inh-2
CCCOc1ccc(N)cc1N,6,85*,0,4,-6,22
CCOc1cc(C=NNc2nc(C)cc(=O)[nH]2)ccc1O,.,.,.,-1,10,.
OCC1OC(C(N=Nc2ccccc2)=NNc2ccccc2)C(O)C1O (stereo not drawn),.,31*,.,.,.,-16
COC(=O)c1cccc(N2CCCC2=O)c1,-1,2,-1,4,10,.
CC(=O)Nc1c(S(=O)(=O)c2ccccc2)c2nc3ccccc3nc2n1Cc1ccccc1,0,-133,-1,4,-6,.
COc1ccc(/C=N/Nc2nnc(C)n2N)cc1OC(C)=O,-2,93*,-1,.,.,-14
COc1cccc(S(=O)(=O)Nc2ccc(C(O)(C(F)(F)F)C(F)(F)F)cc2)c1,.,20,.,.,.,.
CC(C)CNC(=O)C1(C)CCCCCN1Cc1ccccc1-c1ccccc1 (stereo not drawn),.,35*,.,.,.,9
Cn1c(=O)n(C)c2cc(C=C3SC(=O)N(CC(=O)N4CCOCC4)C3=O)ccc21,.,.,.,0,-12,.
O=C(O)C1=CC(c2ccc(Br)cc2)CC(OCCCCO)O1 (stereo not drawn),.,.,.,10,1,.
CCN(CC)S(=O)(=O)c1cccc(C(=O)Nc2nnc(C)s2)c1,5,31*,0,3,12,-5
COC(=O)C1C[C@@]2(O)C(O)C(O)C(O)CC2N1Cc1cccc2ccccc12 (stereo partly drawn),.,.,.,2,3,.
COc1cc(NC(C)CCCN)c2ncccc2c1 (stereo not drawn),-7,104*,0,.,.,81*
CCc1ccc(S(=O)(=O)/N=C2\C=C(NS(=O)(=O)c3ccccc3)C(=O)c3ccccc32)cc1,6,54*,-1,28,15,11
COCCn1c(-c2ccc(Cl)cc2)cnc1SCC(=O)NCCc1ccc(OC)c(OC)c1,-3,30*,0,4,10,-16
CC(C)Cc1ccc(-c2cc3nc(NCCCn4ccnc4)ccn3n2)cc1,.,30*,.,.,.,2
CCS(=O)(=O)c1ccc2oc(Nc3ccc(C(C)(C)C)cc3)nc2c1,-5,30*,2,-5,1,-9
CCOC(=O)c1c(C)oc2c1c(C=NCc1ccccn1)c(O)c1ccccc12,.,63*,-1,14,2,24
Nc1ccc(S(=O)(=O)c2ccccc2)nc1,-9,4,0,5,-3,.
CC1OC(Nc2cccc3ccccc23)C(O)C(O)C1O (stereo not drawn),-2,65*,0,0,-8,-34
c1ccc(-c2ccc(CN3CC4C(c5ccccc5)C5(c6ccccc6)CC4(C5)C3c3ccccc3)cc2)cc1 (stereo not drawn),.,.,.,-3,0,.
CC(=NNC(=O)c1cc(-c2cccc([N+](=O)[O-])c2)n[nH]1)c1cccc(O)c1,.,.,.,-3,-4,.
CCCCCCCCCCCCCCCC[N+](C)(C)Cc1ccc(F)cc1,.,56*,-2,.,.,57*
CCc1c(C(=O)N/N=C/c2ccsc2)csc1C,0,30*,1,.,.,-16
COC(=O)C1=C(c2ccc(-c3ccccc3)c(F)c2)CC2CCC1N2C(=O)NC1Cc2ccccc2C1 (stereo not drawn),.,.,.,-3,9,.
SMILES,BJeLR lethal,CCHF vOTU inh-1,PfHsp40 yeast,Sa RN4220 lethal,Sa ugtP lethal,CCHF vOTU inh-2
COc1cc(/C=C(\C#N)c2nc3ccccc3o2)ccc1O,2,33*,1,10,4,7
Cc1c(C)n(Cc2ccc(-c3ccccc3C(=O)O)cc2)c2ccc(C(=O)N[C@@H](C)c3ccc(Br)cc3)cc12,.,33*,.,.,.,3
C/C(=N\NC(=O)c1cc(O)ccc1O)c1cccc(NC(=O)c2cccc(Cl)c2)c1,-4,32*,3,.,.,-3
CC(=O)Nc1ccc(NC2=CC(=NS(=O)(=O)c3cccs3)c3ccccc3C2=O)cc1,.,.,.,20,-1,.
CCCN(C(=O)Cc1nc(N)n[nH]1)C1(C(=O)Nc2c(C)cccc2C)CCCCC1,7,39*,1,-1,-5,-24
O=c1c2ccc(F)cc2sn1-c1ccccc1,.,-2,.,.,.,.
O=C(O)c1ccc(C=Nn2cc(-c3ccccc3)[nH]c2=S)cc1,.,.,.,1,-10,.
COc1ccc(S(=O)(=O)/N=C2\C=C(Nc3ccc(O)cc3)C(=O)c3ccccc32)cc1,51*,110*,-1,.,.,105*
S=c1[nH]nc(-c2cccnc2)n1N=Cc1ccc(Br)s1,.,.,.,24,9,.
O=C(NN=Cc1c(F)cccc1Cl)C1CC1,.,.,.,5,2,.
CC(NCc1ccccc1)=C(C#N)C(=O)NCc1ccccc1,.,.,.,8,-6,.
CCN1/C(=C/c2ccc3cc(C)ccc3[n+]2CC)Sc2ccccc21,.,31*,3,100*,100*,2
O=C(NN=Cc1ccc(COc2ccc([N+](=O)[O-])cc2)o1)c1ccc(Cl)cc1,.,.,.,-6,-19,.
CCCc1cc(=O)[nH]c(SCC(=O)Nc2cc(S(=O)(=O)N(CC)c3ccccc3)ccc2Cl)n1,.,35*,0,12,-11,11
O=C1C=C(c2cccc(Cl)c2O)CC(c2ccc(Cl)cc2)C1 (stereo not drawn),.,.,.,12,1,.
CC1=NN(c2ccccc2)C(=O)C1,9,87*,0,.,.,-11
